Where a name gives a salt, the structure may show the parent alone.
Tests used:
Experiment in all cases: phenotypically active (imaging signature differs from DMSO and reproducible) at any of 0.3-9 uM (binary (1 = active, 0 = inactive)); higher = active
Conditions in all cases: treatment time: 24 h
[1] = system: A549-ACTB-RAB5A
How it was run: (§1)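 Four wells per concentration (0.3, 1, 3 or 9 µM) were treated for 24 h in each of fifteen gene-edited reporter lines from A549, HepG2 and WPMY1 cells, then imaged live. After normalising live-cell features to solvent control wells, deviation was defined as ≥3 of 4 wells lying past the 95th percentile of control Euclidean distances. Reproducibility was defined as a median replicate Pearson correlation above the 95th percentile of non-replicates. Both had to hold for phenotypic activity.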

[2] = system: A549-CANX-COX4
How it was run: as §1

[3] = system: A549-GM130-SQSTM1
How it was run: as §1

[4] = system: A549-TP53BP1-CLTA
How it was run: as §1

[5] = system: A549-TUBA1B-RELA
How it was run: as §1

[6] = system: HepG2-ACTB-RAB5A
How it was run: as §1

[7] = system: HepG2-CANX-COX4
How it was run: as §1

[8] = system: HepG2-GM130-SQSTM1
How it was run: as §1

[9] = system: HepG2-TP53BP1-CLTA
How it was run: as §1

[10] = system: HepG2-TUBA1B-RELA
How it was run: as §1

[11] = system: WPMY1-ACTB-RAB5A
How it was run: as §1

[12] = system: WPMY1-CANX-COX4
How it was run: as §1

[13] = system: WPMY1-GM130-SQSTM1
How it was run: as §1

[14] = system: WPMY1-TP53BP1-CLTA
How it was run: as §1

[15] = system: WPMY1-TUBA1B-RELA
How it was run: as §1

Measured: phenotypically active

COc1ccc2[nH]c(S(=O)Cc3ncc(C)c(OC)c3C)nc2c1 (stereo not given) [omeprazole]
inactive: [1] 0 | [2] 0 | [3] 0 | [4] 0 | [5] 0 | [6] 0 | [7] 0 | [8] 0 | [9] 0 | [10] 0 | [11] 0 | [12] 0 | [13] 0 | [14] 0 | [15] 0

CN1C(=O)OC(C)(C)C1=O [trimethadione]
inactive: [1] 0 | [2] 0 | [3] 0 | [4] 0 | [5] 0 | [6] 0 | [7] 0 | [8] 0 | [9] 0 | [10] 0 | [11] 0 | [12] 0 | [13] 0 | [14] 0 | [15] 0

OC[C@H]1O[C@@H](Oc2ccc(O)cc2)[C@H](O)[C@@H](O)[C@@H]1O [Arbutin]
inactive: [1] 0 | [2] 0 | [3] 0 | [4] 0 | [5] 0 | [6] 0 | [7] 0 | [8] 0 | [9] 0 | [10] 0 | [11] 0 | [12] 0 | [13] 0 | [14] 0 | [15] 0

CC1(C(=O)O)CCC2(C)CCC3(C)C(=CC(=O)C4C5(C)CCC(OC6OC(C(=O)O)C(O)C(O)C6OC6OC(C(=O)O)C(O)C(O)C6O)C(C)(C)C5CCC43C)C2C1 (stereo not given) [Glycyrrhizic acid]
inactive: [1] 0 | [2] 0 | [3] 0 | [4] 0 | [5] 0 | [6] 0 | [7] 0 | [8] 0 | [9] 0 | [10] 0 | [11] 0 | [12] 0 | [13] 0 | [14] 0 | [15] 0

CC(C)[N@+]1(C)[C@@H]2CC[C@H]1C[C@@H](OC(=O)C(CO)c1ccccc1)C2 (stereo not given in full) [ipratropium]
inactive: [1] 0 | [2] 0 | [3] 0 | [4] 0 | [5] 0 | [6] 0 | [7] 0 | [8] 0 | [9] 0 | [10] 0 | [11] 0 | [12] 0 | [13] 0 | [14] 0 | [15] 0

CC1Cc2ccccc2N1NC(=O)c1ccc(Cl)c(S(N)(=O)=O)c1 (stereo not given) [indapamide]
inactive: [1] 0 | [2] 0 | [3] 0 | [4] 0 | [5] 0 | [6] 0 | [7] 0 | [8] 0 | [9] 0 | [10] 0 | [11] 0 | [12] 0 | [13] 0 | [14] 0 | [15] 0

CCCC(=O)Nc1ncnc2c1ncn2[C@@H]1O[C@@H]2COP(=O)(O)O[C@H]2[C@H]1OC(=O)CCC [Dibutyryl-cAMP, sodium salt]
inactive: [1] 0 | [2] 0 | [3] 0 | [4] 0 | [5] 0 | [6] 0 | [7] 0 | [8] 0 | [9] 0 | [10] 0 | [11] 0 | [12] 0 | [13] 0 | [14] 0 | [15] 0

O=c1[nH]cnc2ccccc12
inactive: [1] 0 | [2] 0 | [3] 0 | [4] 0 | [5] 0 | [6] 0 | [7] 0 | [8] 0 | [9] 0 | [10] 0 | [11] 0 | [12] 0 | [13] 0 | [14] 0 | [15] 0

CN(C)CCC[C@@]1(c2ccc(F)cc2)OCc2cc(C#N)ccc21 [escitalopram]
inactive: [1] 0 | [2] 0 | [3] 0 | [4] 0 | [5] 0 | [6] 0 | [7] 0 | [8] 0 | [9] 0 | [10] 0 | [11] 0 | [12] 0 | [13] 0 | [14] 0 | [15] 0

CC(=O)Nc1nnc(S(N)(=O)=O)s1 [acetazolamide]
inactive: [1] 0 | [2] 0 | [3] 0 | [4] 0 | [5] 0 | [6] 0 | [7] 0 | [8] 0 | [9] 0 | [10] 0 | [11] 0 | [12] 0 | [13] 0 | [14] 0 | [15] 0

Cc1cc(C)nc(SCC(=O)Nc2ncc(Cc3cccc4ccccc34)s2)n1
inactive: [1] 0 | [2] 0 | [3] 0 | [4] 0 | [5] 0 | [6] 0 | [7] 0 | [8] 0 | [9] 0 | [10] 0 | [11] 0 | [12] 0 | [13] 0 | [14] 0 | [15] 0

O=C1CCC[C@@H]2[C@H]3CCC[N+]4([O-])CCC[C@@H](CN12)[C@@H]34 (stereo not given in full) [Oxymatrine]
inactive: [1] 0 | [2] 0 | [3] 0 | [4] 0 | [5] 0 | [6] 0 | [7] 0 | [8] 0 | [9] 0 | [10] 0 | [11] 0 | [12] 0 | [13] 0 | [14] 0 | [15] 0
